Assay results as given in PubChem BioAssay AID504569 (NMMLSC, 2011).
Potency and affinity values are given separately. The source made the active and inactive calls.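 Rule for the calls: active = activity score above a set limit, rewarding a half-maximal dose under 10 µM and fitted response height over 20%; inactive = the rest.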

The molecules below were run against ATP-dependent translocase ABCB1 (Homo sapiens) (UniProt P08183) (assay: ABCB1 efflux inhibitor potency, dose response, Jurkat-DNR cells, JC-1, flow cytometry, set 2 (AID 504569)). Conditions: JC-1 efflux; series mostly up to 50 µM; inhibition: at the top concentration.
ATP-dependent translocase ABCB1 (Homo sapiens), sequence (P08183 whole entry, looked up): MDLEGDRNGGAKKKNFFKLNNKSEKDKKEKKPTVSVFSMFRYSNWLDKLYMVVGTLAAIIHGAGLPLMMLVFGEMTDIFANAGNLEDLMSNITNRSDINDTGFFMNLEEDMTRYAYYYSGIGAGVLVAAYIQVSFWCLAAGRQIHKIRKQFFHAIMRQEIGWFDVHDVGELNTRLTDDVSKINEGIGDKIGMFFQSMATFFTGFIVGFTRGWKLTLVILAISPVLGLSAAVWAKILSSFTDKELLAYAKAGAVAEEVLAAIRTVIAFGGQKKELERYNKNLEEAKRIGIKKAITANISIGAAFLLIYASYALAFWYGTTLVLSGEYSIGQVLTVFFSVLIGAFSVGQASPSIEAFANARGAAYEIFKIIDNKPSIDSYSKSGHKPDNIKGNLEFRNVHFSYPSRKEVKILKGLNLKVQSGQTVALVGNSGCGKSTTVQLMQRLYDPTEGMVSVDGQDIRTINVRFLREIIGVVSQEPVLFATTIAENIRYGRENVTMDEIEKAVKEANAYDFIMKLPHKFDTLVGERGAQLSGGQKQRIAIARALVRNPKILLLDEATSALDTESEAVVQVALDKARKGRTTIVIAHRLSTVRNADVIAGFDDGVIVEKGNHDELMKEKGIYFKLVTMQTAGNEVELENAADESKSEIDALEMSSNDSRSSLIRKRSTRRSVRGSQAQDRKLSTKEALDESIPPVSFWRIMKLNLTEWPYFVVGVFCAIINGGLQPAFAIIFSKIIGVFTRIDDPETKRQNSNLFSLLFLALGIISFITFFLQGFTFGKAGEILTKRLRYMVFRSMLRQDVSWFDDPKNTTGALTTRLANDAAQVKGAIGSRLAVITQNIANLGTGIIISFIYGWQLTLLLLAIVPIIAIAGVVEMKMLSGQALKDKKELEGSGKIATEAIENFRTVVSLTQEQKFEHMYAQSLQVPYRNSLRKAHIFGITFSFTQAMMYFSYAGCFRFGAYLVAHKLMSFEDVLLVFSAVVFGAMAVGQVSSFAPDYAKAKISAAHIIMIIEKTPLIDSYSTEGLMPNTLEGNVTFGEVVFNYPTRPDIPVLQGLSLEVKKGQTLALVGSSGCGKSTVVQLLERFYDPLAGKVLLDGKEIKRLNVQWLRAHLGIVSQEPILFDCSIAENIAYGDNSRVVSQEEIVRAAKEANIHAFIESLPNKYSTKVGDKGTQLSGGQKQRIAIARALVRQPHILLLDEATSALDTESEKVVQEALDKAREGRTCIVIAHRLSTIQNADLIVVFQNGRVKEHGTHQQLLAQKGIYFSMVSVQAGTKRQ

inhibition, inactive:
O=S(=O)(c1ccccc1)N1CCN(c2cc(-c3ccccc3)nc3cc(-c4cccc(Cl)c4)nn23)CC1 5.5%
Cc1nc2cc(-c3cccs3)nn2c(N2CCN(C(=O)c3ccco3)CC2)c1C 11.9%
CC(=O)N1CCN(c2c(C)c(C)nc3cc(-c4ccc(Cl)cc4)nn23)CC1 27.8%
